Rows were chosen to be rich in hits. Some 2.9% of all compounds tested hit in one or more screens of this group.
Beta2AR agonist = human beta-2 adrenergic receptor agonism by FAP | hit rate 0.43% among 340,000 | AID 504454 | response, % (no concentration beside the values) | Am2.2-beta2AR cells, FAP receptor internalization, flow cytometry;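 active = response above a set limit, near 3 SD of response in nonfluorescent compounds, cut at about 42% in these data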
Target sequence (P07550 whole entry, looked up): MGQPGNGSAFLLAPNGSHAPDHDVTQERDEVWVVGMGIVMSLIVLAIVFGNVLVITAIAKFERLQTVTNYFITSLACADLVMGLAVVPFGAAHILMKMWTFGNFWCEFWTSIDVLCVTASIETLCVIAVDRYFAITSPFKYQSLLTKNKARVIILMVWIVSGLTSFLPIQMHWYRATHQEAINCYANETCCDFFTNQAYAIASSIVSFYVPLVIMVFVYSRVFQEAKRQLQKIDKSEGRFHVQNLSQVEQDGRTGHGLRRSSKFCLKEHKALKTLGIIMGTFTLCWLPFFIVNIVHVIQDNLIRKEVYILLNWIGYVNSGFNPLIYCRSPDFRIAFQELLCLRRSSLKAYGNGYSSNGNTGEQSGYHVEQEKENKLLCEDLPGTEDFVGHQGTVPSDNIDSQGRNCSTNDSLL
MEKK3 PB1 HTS = MEKK3-MEK5 PB1 interaction, increase or decrease | Q99759 | bead-based flow cytometry, Alexa488-MEK5 binding to MEKK3; actives lie on both sides; 0 = blocked by unlabeled MEK5, 100 = vehicle | binding response (% of control), % at 10 µM | hit rate 1.4% among 290,000 | AID 1529;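 active = binding response more than 3 SD above or below the average of its plate-row segment, actives on both sides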;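 also: Alexa488 bead fluorescence after subtracting the streptavidin-only scavenger bead signal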
GRK2 inh = inhibitors of human GRK2 displacing RNA aptamer | bead flow cytometry, FAM-aptamer displacement from GRK2 | inhibition of aptamer binding, % at 10 µM | P25098 | AID 488847 | hit rate 0.59% among 330,000;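 active = inhibition of aptamer binding above 40%, roughly 3 SD of noise, on plates passing a quality check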;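 also: median bead fluorescence of bound FAM aptamer so fluorescent compounds give negative values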
MEKK2mut PB1 HTS = signal of MEK5 binding to mutant human MEKK2 PB1 domain. bead flow cytometry, Alexa488-MEK5 binding to MEKK2 mutant. percent response, % at 10 µM. hit rate 0.35% among 290,000; in the data active = percent response above about 24%, passing the limit was not always enough
MEKK2 WT-MEK5 = raises or lowers MEK5 binding to wildtype human MEKK2 PB1 domain. hit rate 1.1% among 290,000. bead flow cytometry, Alexa488-MEK5 binding to MEKK2 WT; actives lie on both sides. AID 1531. binding response (% of control), % at 10 µM; in the data active = binding response below about 67% or above about 130%
MEKK2wt confirm = raises or lowers MEK5 binding to wildtype human MEKK2, retest; hit rate 2.4% among 5,900; shares compounds with MEKK3 PB1 HTS; binding response (% of control), % at 10 µM; bead flow cytometry, Alexa488-MEK5 binding to MEKK2 WT; actives lie on both sides; AID 1892; in the data active = binding response below about 16% or above about 210%; inactive = in between
MEKK2mut confirm = signal of MEK5 binding to mutant human MEKK2, retest | shares compounds with MEKK3 PB1 HTS | bead flow cytometry, Alexa488-MEK5 binding to MEKK2 mutant | percent response, % at 10 µM | hit rate 2% among 5,900 | AID 1893; in the data active = percent response mostly above about 71%, no sharp cut-off; inactive = mostly below about 38%;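 also: higher means compound restores mutant binding toward wildtype level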
MEKK3 confirm = confirmation of inhibitors of MEK5 binding to human MEKK3. hit rate 1.8% among 5,900. shares compounds with MEKK3 PB1 HTS. binding response (% of control), % at 10 µM. bead flow cytometry, Alexa488-MEK5 binding to MEKK3; hits give low values;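 active = binding response below 72% of control, or above a set upper limit, though filed actives all read lower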;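 also: lower values mean stronger disruption of MEK5 binding to MEKK3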
Hits are given with their value; [ ] = remark or other dose.

For CC(=O)Nc1sc(C)c(C)c1C(=O)OCC(=O)Nc1cc(S(=O)(=O)N2CCCCC2)ccc1Cl the results were Beta2AR agonist inactive, MEKK3 PB1 HTS inactive, GRK2 inh inactive, MEKK2mut PB1 HTS inactive and MEKK2 WT-MEK5 inactive.
`O=C(COc1ccc(Br)cc1)Nc1cc(S(=O)(=O)N2CCCCC2)ccc1N1CCCCC1` gave Beta2AR agonist inactive, MEKK3 PB1 HTS 139, GRK2 inh inactive, MEKK2mut PB1 HTS inactive, MEKK2 WT-MEK5 inactive, MEKK2wt confirm inactive, MEKK2mut confirm inactive and MEKK3 confirm inactive.
For O=c1c(Cc2ccccc2)c(O)ccn1CCc1cnc[nH]1 the results were Beta2AR agonist inactive, MEKK3 PB1 HTS inactive, GRK2 inh inactive, MEKK2mut PB1 HTS inactive and MEKK2 WT-MEK5 inactive.
OCCCCNCc1ccc(OCc2ccc(Cl)cc2Cl)cc1 was read as Beta2AR agonist inactive, MEKK3 PB1 HTS inactive, GRK2 inh inactive, MEKK2mut PB1 HTS 34, MEKK2 WT-MEK5 169, MEKK2wt confirm inactive, MEKK2mut confirm 75 and MEKK3 confirm inactive.
For O=C1/C(=C/c2cccs2)N=C(c2cccs2)N1Nc1ccccc1 the results were Beta2AR agonist inactive, MEKK3 PB1 HTS inactive, GRK2 inh inactive, MEKK2mut PB1 HTS inactive, MEKK2 WT-MEK5 57.0[inhibitor], MEKK2wt confirm inactive, MEKK2mut confirm inactive and MEKK3 confirm inactive.
For O=C(NCc1ccc(F)cc1)c1cccnc1C(=O)O the results were Beta2AR agonist inactive, MEKK3 PB1 HTS inactive, GRK2 inh inactive, MEKK2mut PB1 HTS inactive and MEKK2 WT-MEK5 inactive.
For CC(NCCN(C)C)C1CCC2C3CCc4cc(O)ccc4C3CCC12C (configuration not stated) the results were Beta2AR agonist inactive.
For CCC(C)(C(=O)NC1CCCC1)N(C(C)=O)c1ccc(C)cc1 (configuration not stated) the results were Beta2AR agonist inactive, MEKK3 PB1 HTS 2.0[inhibitor], GRK2 inh inactive, MEKK2mut PB1 HTS inactive, MEKK2 WT-MEK5 2.0[inhibitor], MEKK2wt confirm inactive, MEKK2mut confirm inactive and MEKK3 confirm inactive.
Screening N#Cc1ccc(Oc2ccc(S(=O)(=O)N3CCOCC3)cn2)cc1 returned Beta2AR agonist inactive and GRK2 inh inactive.
Screening Cc1ccc(C)n1-c1nnc(N2CCC(C(=O)NCCCN3CC(C)CC(C)C3)CC2)s1 (configuration not stated) returned Beta2AR agonist inactive, MEKK3 PB1 HTS inactive, GRK2 inh inactive, MEKK2mut PB1 HTS inactive and MEKK2 WT-MEK5 inactive.
Screening Cc1ccc2c(c1)N(C(=O)CCC(=O)NC1CCCCCC1)CCO2 returned Beta2AR agonist inactive, MEKK3 PB1 HTS inactive, GRK2 inh inactive, MEKK2mut PB1 HTS inactive and MEKK2 WT-MEK5 inactive.
Screening O=C(NCCCN1CCCC1)c1ccc2c(c1)N(Cc1ccc(F)cc1)C(=O)c1ccccc1S2=O (configuration not stated) returned Beta2AR agonist inactive, MEKK3 PB1 HTS inactive, GRK2 inh inactive, MEKK2mut PB1 HTS inactive and MEKK2 WT-MEK5 inactive.
Screening CCCCC1(CC(=O)OCC)C(=O)N(c2ccccc2)N(c2ccccc2)C1=O returned Beta2AR agonist inactive, MEKK3 PB1 HTS inactive, GRK2 inh inactive, MEKK2mut PB1 HTS inactive and MEKK2 WT-MEK5 inactive.
`Cc1noc(/C=C/c2ccc(-c3ccccc3Cl)o2)c1[N+](=O)[O-]` gave Beta2AR agonist inactive, MEKK3 PB1 HTS inactive, GRK2 inh inactive, MEKK2mut PB1 HTS 92, MEKK2 WT-MEK5 inactive, MEKK2wt confirm inactive, MEKK2mut confirm inactive and MEKK3 confirm 54.
`CCN(CC)CCNC(=O)c1ccc(NC(=O)C2CCN(c3ncnc4sc(C)c(C)c34)CC2)cc1` gave Beta2AR agonist inactive, MEKK3 PB1 HTS inactive, GRK2 inh inactive, MEKK2mut PB1 HTS inactive, MEKK2 WT-MEK5 147, MEKK2wt confirm -5.0[inhibitor], MEKK2mut confirm inactive and MEKK3 confirm inactive.
Screening Cc1nn(CC(=O)c2ccc(Br)s2)c(C)c1[N+](=O)[O-] returned Beta2AR agonist inactive, MEKK3 PB1 HTS 46[inhibitor], GRK2 inh inactive, MEKK2mut PB1 HTS inactive, MEKK2 WT-MEK5 inactive, MEKK2wt confirm inactive, MEKK2mut confirm inactive and MEKK3 confirm inactive.
Screening Cc1[nH]c2ccc(C(=O)NCCCN3CCCCC3)cc2c1C returned Beta2AR agonist inactive, MEKK3 PB1 HTS inactive, GRK2 inh inactive, MEKK2mut PB1 HTS inactive and MEKK2 WT-MEK5 inactive.
